# Experimental data: PubChem BioAssay (EPA / NIEHS)
# Calls of active or inactive are those of the source. Rule for the calls: active = hit-call score of the fitted dose curve at least 0.9, where 1 is the maximum; inactive = score below 0.9.
# Columns and labels:
# [1] = ATG_CRE_CIS: Attagene CIS-FACTORIAL HepG2 Assay for human cAMP Responsive Element (CRE) binding protein 3 (AID 2282926); conditions: HepG2 CRE cis-reporter, Attagene multiplexed mRNA; actives raise or lower the signal
# In short: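 Transfected HepG2 were treated for 24 hours, then RNA was extracted and reporter cDNA amplified with sequence-specific primers. Labelled fragments were separated by capillary electrophoresis, and the CRE signal was fitted bidirectionally with DMSO as baseline.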
# [2] = biological target: CCAAT/enhancer-binding protein beta (Homo sapiens) (UniProt P17676); experiment: ATG_C_EBP_CIS: Attagene CIS-FACTORIAL HepG2 Assay for human CCAAT/Enhancer Binding Protein (C/EBP) beta (AID 2282927); conditions: HepG2 Attagene cis-factorial transcription factor reporter; actives raise or lower the signal
# CCAAT/enhancer-binding protein beta (Homo sapiens), sequence (P17676 whole entry, looked up): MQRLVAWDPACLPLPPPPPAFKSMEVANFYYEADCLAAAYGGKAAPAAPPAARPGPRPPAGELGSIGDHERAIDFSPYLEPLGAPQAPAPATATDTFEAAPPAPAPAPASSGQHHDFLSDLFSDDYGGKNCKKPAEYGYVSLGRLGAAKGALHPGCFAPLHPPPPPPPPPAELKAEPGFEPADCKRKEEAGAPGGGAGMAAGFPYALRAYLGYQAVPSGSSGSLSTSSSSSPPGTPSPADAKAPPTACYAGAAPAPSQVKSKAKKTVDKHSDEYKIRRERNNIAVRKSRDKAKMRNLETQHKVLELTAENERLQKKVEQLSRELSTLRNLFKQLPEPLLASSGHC
# In short: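 Endogenous transcription factor activity in human liver HepG2 cells is inferred from induction of a CEBPB-linked reporter mRNA. Exposure lasts 24 h; activity is fitted in both directions relative to DMSO.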
# [3] = ATG_CMV_CIS: Attagene CIS-FACTORIAL HepG2 Assay for human CMV (Internal Marker) (AID 2282928); conditions: HepG2 CMV promoter reporter, transcription factor profiling; actives raise or lower the signal;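 note: endpoint acts as a background internal control marker rather than a target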
# In short: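 Cell system: HepG2, transiently transfected multiple reporter units under cis promoters. Exposure: 24 h. Detection: RT-PCR, FAM labeling, HpaI digestion, capillary electrophoresis. Analysis: bidirectional, DMSO baseline.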
# [4] = ATG_DR4_LXR_CIS: Attagene CIS-FACTORIAL HepG2 Assay for human Liver X Receptor (LXR), DR4 submotif (AID 2282929); conditions: HepG2 Attagene DR4 cis-reporter, mRNA transcription; actives raise or lower the signal
# In short: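 Readout: reporter transcript fluorescence after RT-PCR and capillary electrophoresis, fitted bidirectionally against DMSO controls. Human HepG2 liver cells carried transiently transfected multiplexed reporter constructs; endogenous transcription factor activity measured 24 h post-dosing.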
# [5] = biological target: Aryl hydrocarbon receptor (Homo sapiens) (UniProt P35869); experiment: ATG_Ahr_CIS: Attagene CIS-FACTORIAL HepG2 Assay for human Aryl Hydrocarbon Receptor (Ahr) (AID 2282930); conditions: HepG2 AhR cis-factorial reporter transcription; actives raise or lower the signal
# Aryl hydrocarbon receptor (Homo sapiens), sequence (P35869 whole entry, looked up): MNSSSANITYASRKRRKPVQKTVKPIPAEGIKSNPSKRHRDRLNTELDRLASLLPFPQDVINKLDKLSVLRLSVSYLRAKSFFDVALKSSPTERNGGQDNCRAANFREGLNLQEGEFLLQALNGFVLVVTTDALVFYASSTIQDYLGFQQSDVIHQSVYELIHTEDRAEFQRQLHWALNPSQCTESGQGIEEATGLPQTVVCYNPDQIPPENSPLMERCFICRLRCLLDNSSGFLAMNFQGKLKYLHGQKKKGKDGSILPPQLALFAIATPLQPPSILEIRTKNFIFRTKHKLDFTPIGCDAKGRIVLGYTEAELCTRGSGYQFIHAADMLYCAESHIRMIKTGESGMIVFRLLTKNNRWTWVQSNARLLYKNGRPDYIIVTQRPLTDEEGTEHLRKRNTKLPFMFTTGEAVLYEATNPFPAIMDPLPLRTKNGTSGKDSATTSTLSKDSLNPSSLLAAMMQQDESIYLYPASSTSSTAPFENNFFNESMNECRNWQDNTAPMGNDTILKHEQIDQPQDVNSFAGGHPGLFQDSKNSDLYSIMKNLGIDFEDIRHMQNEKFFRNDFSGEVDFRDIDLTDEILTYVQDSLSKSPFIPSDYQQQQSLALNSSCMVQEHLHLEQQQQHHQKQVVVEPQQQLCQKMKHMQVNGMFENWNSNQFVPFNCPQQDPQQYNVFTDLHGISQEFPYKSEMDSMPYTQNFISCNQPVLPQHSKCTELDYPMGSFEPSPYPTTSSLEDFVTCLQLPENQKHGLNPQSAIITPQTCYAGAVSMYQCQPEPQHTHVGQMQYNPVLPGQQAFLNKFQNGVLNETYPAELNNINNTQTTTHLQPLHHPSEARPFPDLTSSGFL
# In short: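 Transient MRTU transfection of HepG2 → 24 h compound exposure → total RNA, oligo(dT) RT → PCR, 6-FAM extension, HpaI cut → CE fluorescence. DMSO = baseline; bidirectional curve fit.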
# [6] = ATG_AP_1_CIS: Attagene CIS-FACTORIAL HepG2 Assay for human Activator Protein 1 (AP-1) (AID 2282931); conditions: HepG2 Attagene cis-factorial AP-1 reporter mRNA; actives raise or lower the signal
# In short: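 Reporter transcripts were measured 24 h after dosing by RT-PCR and capillary electrophoresis of fluorescent fragments. Cells: HepG2 carrying transfected cis-regulated reporter constructs reading endogenous factor activity. Gain or loss fitted against DMSO.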
# [7] = ATG_AP_2_CIS: Attagene CIS-FACTORIAL HepG2 Assay for human Activator Protein 2 (AP-2) (AID 2282932); conditions: HepG2 AP-2 cis-reporter, Attagene transcription factor profiling; actives raise or lower the signal
# In short: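 HepG2, transient MRTU transfection, cis-regulated reporters; 24 h compound exposure; RNA isolated, RT-PCR, 6-FAM labelling, HpaI digest, CE fluorescence. DMSO = negative control/baseline, bidirectional fit.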
# [8] = ATG_BRE_CIS: Attagene CIS-FACTORIAL HepG2 Assay for human Bone Morphogenetic Protein (BMP) Response Element (BRE) (AID 2282933); conditions: HepG2 BMP response element reporter, Attagene transcription factor profiling; actives raise or lower the signal
# In short: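 A HepG2 multiplex reporter system measured inducible reporter mRNA 24 h post-dosing. Detection: RT-PCR, 6-FAM primer extension, HpaI digestion, capillary electrophoresis. Activity fitted bidirectionally relative to DMSO.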
# [9] = biological target: Retinoic acid receptor alpha (Homo sapiens) (UniProt P10276); experiment: ATG_DR5_RAR_CIS: Attagene CIS-FACTORIAL HepG2 Assay for human Retinoic Acid Receptor Alpha (RARE), DR5 submotif (AID 2282934); conditions: HepG2 Attagene cis-factorial RARE DR5 reporter, mRNA; actives raise or lower the signal
# Retinoic acid receptor alpha (Homo sapiens), sequence (P10276 whole entry, looked up): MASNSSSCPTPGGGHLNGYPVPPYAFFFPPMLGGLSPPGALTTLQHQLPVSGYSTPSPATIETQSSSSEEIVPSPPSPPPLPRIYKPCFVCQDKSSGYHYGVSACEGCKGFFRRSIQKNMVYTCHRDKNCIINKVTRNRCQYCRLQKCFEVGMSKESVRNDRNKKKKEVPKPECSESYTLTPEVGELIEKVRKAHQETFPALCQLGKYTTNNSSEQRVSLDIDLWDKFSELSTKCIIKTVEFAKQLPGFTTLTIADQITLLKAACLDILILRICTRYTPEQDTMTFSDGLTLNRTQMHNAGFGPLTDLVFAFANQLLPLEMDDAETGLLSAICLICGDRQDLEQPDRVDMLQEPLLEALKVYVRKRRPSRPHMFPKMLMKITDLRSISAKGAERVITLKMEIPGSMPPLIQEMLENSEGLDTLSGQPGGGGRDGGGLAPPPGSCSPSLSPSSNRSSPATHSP
# In short: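 Transient MRTU transfection of HepG2; 24 h compound treatment; TriZol RNA, oligo(dT) RT, PCR, FAM labelling, capillary electrophoresis. Bidirectional fit vs DMSO. Endogenous TF activity at DR5 RARE.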
# [10] = biological target: Transcription factor E2F1 (Homo sapiens) (UniProt Q01094); experiment: ATG_E2F_CIS: Attagene CIS-FACTORIAL HepG2 Assay for human E2F Transcription Factor 1 (AID 2282935); conditions: HepG2 Attagene cis-reporter, E2F reporter RNA transcripts; actives raise or lower the signal
# Transcription factor E2F1 (Homo sapiens), sequence (Q01094 whole entry, looked up): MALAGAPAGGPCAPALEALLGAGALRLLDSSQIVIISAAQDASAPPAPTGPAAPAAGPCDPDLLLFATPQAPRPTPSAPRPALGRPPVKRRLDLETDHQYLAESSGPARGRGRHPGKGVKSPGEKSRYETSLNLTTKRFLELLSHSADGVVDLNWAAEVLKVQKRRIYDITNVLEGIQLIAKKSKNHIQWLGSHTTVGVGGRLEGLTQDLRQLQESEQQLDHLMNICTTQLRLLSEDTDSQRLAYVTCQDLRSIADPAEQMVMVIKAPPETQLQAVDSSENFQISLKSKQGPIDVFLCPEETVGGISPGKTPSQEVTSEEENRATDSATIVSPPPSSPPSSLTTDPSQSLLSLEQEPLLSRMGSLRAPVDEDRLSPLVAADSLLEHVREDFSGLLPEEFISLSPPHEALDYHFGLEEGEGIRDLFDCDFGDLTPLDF
# In short: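 Cis-element reporter mRNA induction in transiently transfected HepG2, 24 h exposure. Activity fitted in both directions relative to DMSO negative control.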
# [11] = ATG_E_Box_CIS: Attagene CIS-FACTORIAL HepG2 Assay for human Enhancer Box (E-box) (AID 2282936); conditions: HepG2 E-box cis-reporter transcription, actives raise or lower the signal
# In short: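 Cells: HepG2 (human liver), transient MRTU transfection. Exposure 24 h. RNA → oligo(dT) RT → PCR → 6-FAM label → HpaI → CE. Activity fitted both directions relative to DMSO.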
# [12] = ATG_M_61_CIS: Attagene CIS-FACTORIAL HepG2 Assay for M61 Transcription Factor (Internal Marker) (AID 2282937); conditions: HepG2 Attagene CIS-FACTORIAL M61 internal marker reporter; actives raise or lower the signal
# In short: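 Readout: fluorescent reporter mRNA fragments resolved by capillary electrophoresis after RT-PCR. Transiently transfected human HepG2 cells carried MRTU constructs reporting endogenous TF activity; 24 h chemical exposure; gain or loss of signal fitted relative to DMSO.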
# [13] = ATG_EGR_CIS: Attagene CIS-FACTORIAL HepG2 Assay for human Early Growth Response 1 (EGR1) (AID 2282938); conditions: HepG2 Attagene CIS-FACTORIAL EGR reporter mRNA; actives raise or lower the signal
# In short: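 Read-out: fluorescent reporter-mRNA fragments resolved by capillary electrophoresis after RT-PCR, 24 h post-dose in transiently transfected HepG2. Endogenous transcription-factor activity reported via cis-element-regulated reporter units; gain or loss fitted relative to DMSO.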
# [14] = ATG_M_19_CIS: Attagene CIS-FACTORIAL HepG2 Assay for M19 Transcription Factor (Internal Marker) (AID 2282939); conditions: HepG2 Attagene CIS-FACTORIAL M19 internal marker reporter; actives raise or lower the signal
# In short: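 Chemical-treated HepG2 (24 h) with MRTU constructs; reporter transcripts detected by fluorescent RT-PCR fragment analysis on capillary electrophoresis. Internal background marker, DMSO as baseline.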
# [15] = ATG_Ets_CIS: Attagene CIS-FACTORIAL HepG2 Assay for human Erythroblast Transformation Specific (ETS) (AID 2282941); conditions: HepG2 ETS cis-reporter transcription, actives raise or lower the signal
# In short: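 After transient cis-reporter transfection, HepG2 cells receive test chemical for 24 h. Reporter mRNA levels, measured by RT-PCR and capillary electrophoresis fluorescence, are analysed bidirectionally relative to the DMSO baseline.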
# [16] = biological target: Hepatocyte nuclear factor 3-beta (Homo sapiens) (UniProt Q9Y261); experiment: ATG_FoxA2_CIS: Attagene CIS-FACTORIAL HepG2 Assay for human Forkhead box A2 (FOXA2) (AID 2282942); conditions: HepG2 cis-reporter transcription factor activity, 24 h; actives raise or lower the signal
# Hepatocyte nuclear factor 3-beta (Homo sapiens), sequence (Q9Y261 whole entry, looked up): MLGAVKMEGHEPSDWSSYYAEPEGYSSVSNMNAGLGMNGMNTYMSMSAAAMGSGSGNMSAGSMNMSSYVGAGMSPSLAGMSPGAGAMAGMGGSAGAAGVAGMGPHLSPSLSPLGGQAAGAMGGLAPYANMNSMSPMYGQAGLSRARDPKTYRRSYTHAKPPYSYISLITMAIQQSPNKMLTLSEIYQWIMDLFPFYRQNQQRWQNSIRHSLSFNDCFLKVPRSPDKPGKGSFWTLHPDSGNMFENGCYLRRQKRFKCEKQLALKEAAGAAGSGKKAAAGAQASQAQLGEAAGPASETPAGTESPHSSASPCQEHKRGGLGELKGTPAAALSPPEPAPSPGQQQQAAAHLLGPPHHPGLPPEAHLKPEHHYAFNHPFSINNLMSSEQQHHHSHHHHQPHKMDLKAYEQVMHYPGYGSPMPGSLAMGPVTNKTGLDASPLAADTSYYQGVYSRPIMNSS
# In short: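 Readout: fluorescent reporter transcripts resolved by capillary electrophoresis after RT-PCR. Transiently transfected HepG2, 24 h compound exposure, endogenous TF activity at cis promoter elements. Gain or loss of signal fitted relative to DMSO.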
# [17] = ATG_FoxO_CIS: Attagene CIS-FACTORIAL HepG2 Assay for human Forkhead box O (FoxO) (AID 2282943); conditions: HepG2 Attagene cis-reporter, FoxO element, mRNA; actives raise or lower the signal
# In short: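 HepG2, transient MRTU transfection (cis element, endogenous TFs). Dose 24 h. TriZol RNA → oligo(dT) RT → PCR → 6-FAM primer extension → HpaI cut → CE. Gain/loss vs DMSO.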
# [18] = ATG_GATA_CIS: Attagene CIS-FACTORIAL HepG2 Assay for human GATA Binding Protein (AID 2282944); conditions: HepG2 GATA cis-element reporter, Attagene multiplex mRNA; actives raise or lower the signal
# In short: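 Transfected cis-reporter HepG2 cells were treated with chemicals for 24 hours. Total RNA was then converted to cDNA, amplified with reporter-specific primers and analysed by fluorescent capillary electrophoresis, using DMSO-treated wells as baseline.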
# [19] = ATG_GLI_CIS: Attagene CIS-FACTORIAL HepG2 Assay for human Zinc Finger Protein GLI1 (AID 2282945); conditions: HepG2, Attagene cis-factorial reporter mRNA, GLI element; actives raise or lower the signal
# In short: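 Bidirectional curve fits relative to DMSO, using reporter mRNA levels from RT-PCR plus capillary electrophoresis. Cells were HepG2 transiently carrying cis-regulated reporter constructs, harvested 24 h after dosing.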
structure (smiles),measurement,setting,value
CN1COCN(Cc2cnc(Cl)s2)C1=N[N+](=O)[O-],outcome,[1],inactive
same,outcome,[2],inactive
same,outcome,[3],inactive
same,outcome,[4],inactive
same,outcome,[5],inactive
same,outcome,[6],inactive
same,outcome,[7],inactive
same,outcome,[8],inactive
same,outcome,[9],inactive
same,outcome,[10],inactive
same,outcome,[11],inactive
same,outcome,[12],inactive
same,outcome,[13],inactive
same,outcome,[14],inactive
same,outcome,[15],inactive
same,outcome,[16],inactive
same,outcome,[17],inactive
same,outcome,[18],inactive
same,outcome,[19],inactive
C#CC(C)(C)NC(=O)c1cc(Cl)cc(Cl)c1,AC50,[1],29 µM (active)
same,AC50,[2],20.5 µM (active)
same,AC50,[3],39.3 µM (active)
same,outcome,[4],inactive
same,outcome,[5],inactive
same,outcome,[6],inactive
same,outcome,[7],inactive
same,AC50,[8],22.5 µM (active)
same,outcome,[9],inactive
same,outcome,[11],inactive
same,outcome,[12],inactive
same,outcome,[13],inactive
same,outcome,[14],inactive
same,outcome,[15],inactive
same,outcome,[16],inactive
same,outcome,[17],inactive
same,outcome,[18],inactive
same,outcome,[19],inactive
CSc1nnc(C(C)(C)C)c(=O)n1N,outcome,[1],inactive
same,outcome,[2],inactive
same,outcome,[3],inactive
same,outcome,[4],inactive
same,outcome,[6],inactive
same,outcome,[7],inactive
same,outcome,[8],inactive
same,outcome,[9],inactive
same,outcome,[10],inactive
same,outcome,[11],inactive
same,outcome,[12],inactive
same,outcome,[13],inactive
same,outcome,[14],inactive
same,outcome,[15],inactive
same,outcome,[16],inactive
same,outcome,[17],inactive
same,outcome,[18],inactive
same,outcome,[19],inactive
